From PubChem BioAssay (NCI) come the findings set out here.

Each structure is given as a SMILES string. About 83,000 compounds went through this panel and 20% of them were active in at least one assay; those are over-represented in the sample as a whole.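 Interpretation: 100, growth as untreated; towards 0, rising growth inhibition; 0, no net growth; 0 to -100, cell death. Compounds scoring below 10 were considered active.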 Values without a mark were called inactive. Active and inactive are the calls of the source.

The test system of this assay is MALME-3M melanoma. The assay is described as follows: NCI-60 one-dose screen, 48 h (100 = growth as untreated, 0 = no growth, -100 = all killed). Conditions: 10 µM unless noted.
With `S=c1[nH]nc(CSc2ncnc3c2c(-c2ccccc2)cn3-c2ccc(Cl)cc2)o1`, the growth was 98.5%.

For the molecule `COc1c(Cl)cc(Cl)cc1Cl`, the growth was 143%.

With `COc1ccc(-c2nn(-c3ccccc3)cc2/C=C/C(=O)OCc2cn(-c3ccc(F)c(Cl)c3)nn2)cc1`, the growth was 59%.

Regarding `COc1ccc2c(c1)C(=O)/C(=C/c1cccc(OCC(=O)Nc3nc4c(s3)CCCC4)c1)O2`, the growth is -67.6% (active).

Consider `CCN(CC)CC(C)Nc1ccc([N+](=O)[O-])c2sc3ccccc3c(=O)c12` (stereo unspecified), for which the growth is -6.6% (active).

In the case of `Cc1nn(-c2ccccc2)c2nc(C)n(-c3ccc(Br)cc3)c(=O)c12`, the growth was 45.9%.

As to `OC(c1cc(-c2ccccc2)nc2ccc(Cl)cc12)C1CCCCN1` (stereo unspecified), the growth is -41.3% (active).

For `COc1ccc(S(=O)(=O)NCCNc2nccc(-c3c(-c4cccc([N+](=O)[O-])c4)nc4sccn34)n2)cc1`, the growth was 111%.

On to `COc1ccc(Cl)cc1Nc1nc(C(F)(F)F)ccc1C(=O)N/N=C/c1cccnc1`, for which the growth was 42.6%.

In the case of `COc1ccc(-c2nn(-c3ccccc3)cc2/C=C2\SC(=O)NC2=O)cc1`, the growth was 112%.

For the molecule `Cc1ccc2c(c1)C(=O)c1c-2c(OCCCN(C)C)nc2ccccc12`, the growth was -71.7% (active).

In the case of `Cc1ccc(-c2nc(/C=N/Nc3cc(C)nc4ccc(Br)cc34)c(C)o2)cc1`, the growth is -82% (active).

In the case of `CCCCNP1(NCCCC)=NP(NCCCC)(NCCCC)=NP(NCCCC)(NCCCC)=NP(NCCCC)(NCCCC)=N1`, the growth was -18.1% (active).

Take `COc1ccc(-n2cc(-c3ccccc3)c3c(SCC(=O)N/N=C/c4ccc([N+](=O)[O-])cc4)ncnc32)cc1`: the growth is 110%.

Regarding `Nc1cccc(-c2nc3sccn3c2-c2ccnc(NCCCNS(=O)(=O)c3ccc(C(F)(F)F)cc3)n2)c1`, the growth is -2.19% (active).

As to `CCN(CC)CC(O)c1cc(-c2ccc(Cl)cc2)nc2c(C)c(Cl)ccc12` (stereo unspecified), the growth is -64% (active).

Consider `O=C1/C(=C/c2ccc(F)cc2)CN(C(=O)CCN2CCC(=NO)CC2)C/C1=C\c1ccc(F)cc1`, for which the growth was -22.4% (active).

On to `CC(C)C1=C[C@@]23CC[C@@H]4[C@](C)(CCC[C@@]4(C)C(=O)OCC#CCN4CCCC4)[C@H]2C[C@@H]1[C@H]1C(=O)OC(=O)[C@H]13`, for which the growth is 89.6%.

Regarding `Cc1ccc2c(c1)C(=O)/C(=C/c1ccc(OCC(=O)c3ccccc3)cc1)O2`, the growth was 114%.

For the molecule `Cc1ccc2c(c1)n([O-])c1cc(Cl)ccc1[n+]2=O`, the growth was 97.8%.

In the case of `COc1ccccc1/C=C(/C(=O)c1ccccc1)c1ccccc1`, the growth is 135%.

`COc1nc2c(cc1S(=O)(=O)c1ccccc1)CCc1c-2cnn1-c1ccc(Cl)cc1`: the growth is 96.8%.

Regarding `CNc1cc2nc3cc(NC)c(C)cc3cc2cc1C`, the growth was 41.3%.

`Nc1c(C(=O)Nc2ccccc2)sc2nc3c(cc12)CN(CCc1ccccc1)CC3`: the growth was 95.7%.

`CC(C)[C@@H]1CC[C@]2(C(=O)NCCCCN=C(N)N)CC[C@]3(C)[C@H](CC[C@@H]4[C@@]5(C)CCC(=O)C(C)(C)[C@@H]5CC[C@]43C)[C@@H]12`: the growth is 19%.

On to `CCOC(=O)c1cnc2ccc(Br)cc2c1Nc1cccc(S(=O)(=O)NC)c1`, for which the growth was 99.1%.
